Reference: PubChem BioAssay AID743279 (National Center for Advancing Translational Sciences (NCATS), 2014)
The campaign covered roughly 360,000 compounds. About 17,000 (4.7%) were called active. About 5% were inconclusive and are not listed. Shown is part of a subset that was picked to be rich in actives. A number with no mark means an inactive call. No stated cut-off is given here; in the data, active means activity change below about -50%; inconclusive means mostly about -30% to -49%; inactive means weaker than that.

Experiment: qHTS for Inhibitors of Inflammasome Signaling: IL-1-beta AlphaLISA Primary Screen
Details: THP-1 LPS/ATP IL-1B secretion, 16 h; at 57.5 µM, hits give low values
How it was run: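 Secreted IL-1B measured by AlphaLISA bead assay after 16 h compound exposure of THP-1 cells; compounds (final up to 57.5 uM) added 1 h before LPS (250 ng/mL) and ATP (1.25 mM) stimulation; lower signal means less secretion.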
On the % scale 0 is the no-effect control and ±100 the full control effect.

SMILES | activity change
CC(=O)Nc1ccc(NC(=O)c2ccc3c(c2)C(=O)N(c2ccccc2C)C3=O)cc1 | 0%
O=[N+]([O-])/C=C/c1ccc2c(ccn2Cc2ccccc2)c1 | -90.5% (active)
CCCC(=O)N1CCC1(C)C(=O)NCc1ccc(C(C)C)cc1 (configuration not stated) | -18%
COc1ccc(NC(=O)CSc2ncnc3[nH]ncc23)cc1 | -51% (active)
O=C(C1=C[C@H](c2coc3ccccc3c2=O)C[C@H](OCc2ccc(CO)cc2)O1)N1CCN(Cc2ccccc2)CC1 | -63.5% (active)
COc1cc(C(=O)N2CCN(C)CC2)cc(OC)c1OC | 42.7%
CCOc1ccc(NC(=O)COc2ccc(S(=O)(=O)N3CCCC3)cc2)cc1 | 5.76%
O=C(Nc1ccc(N2CCN(C(=O)c3ccccc3)CC2)c(Cl)c1)c1cccnc1 | -81.2% (active)
O=C(OC(C(=O)NC1CCCC1)c1ccc(F)cc1)c1ccno1 (configuration not stated) | -4.45%
O=C1/C(=C/c2ccc(F)cc2)SC(=S)N1CCCC(=O)N1CCCCC1CCO (configuration not stated) | -86.6% (active)
Cc1ccc(-c2c(C)n([O-])c3c([n+]2=O)CCC3)cc1 | 12.3%
CC(=O)C[C@@H]1OC[C@H](CO)N1S(=O)(=O)c1ccc(C)cc1 | 5.63%
COc1ccc(C)cc1S(=O)(=O)NC1CCCCC1 | -4.98%
CCCCNC(=O)CCn1c(=O)c2ccccc2n(Cc2cc(C)ccc2C)c1=O | -9.41%
COc1cccc(C(NC(C)=O)c2nc(-c3cnc4ccccc4c3)cs2)c1 (configuration not stated) | -1.76%
OCCC1CN(Cc2ccc3nsnc3c2)CCN1C1CCCCC1 (configuration not stated) | 36.7%
c1ccc(CNc2ncnc3[nH]ncc23)cc1 | 31.4%
CC(=O)Nc1ccc2c3c(ccc([N+](=O)[O-])c13)CC2 | 18.1%
CC(C)C1CC2=C(C(=O)OC(C)(C)O2)C(c2ccc(F)cc2)O1 (configuration not stated) | 43.5%
COc1ccc(CCNc2cc(C)nc3c(-c4ccc(Cl)cc4)c(C)nn23)cc1OC | 15.4%
Cc1cccc(C)c1-n1nnnc1C1(C)CCC(=O)N1CCOc1ccccc1 (configuration not stated) | 33.1%
CCCCCCNC(=O)O[C@H]1CN(C(=O)OC(C)C)N(C(=O)OC(C)C)[C@@H]2CN(S(=O)(=O)c3ccc(C)cc3)C[C@]12O | -63.8% (active)
O=c1c2c(nc3n1CCCCC3)sc1c(O)cccc12 | 24.7%

SMILES | activity change
COc1cccc(C=CC(=O)C=CC=Cc2ccccc2)c1 | -59.4% (active)
COc1cccc(/C=N/Nc2cc(C)nc(-c3ccccc3O)n2)c1O | -99.4% (active)
CC1(C)CC(=O)C=C(Nc2ccccc2)C1 | -3.98%
COc1ccc(Br)cc1/C=N/Nc1ccc(S(=O)(=O)Nc2ccccc2C(=O)O)cc1[N+](=O)[O-] | 0%
CC(=O)Nc1ccc(C(=O)Nc2cc(S(=O)(=O)N3CCOCC3)ccc2N2CCOCC2)cc1 | -12.6%
COCCNC(=O)/C(C#N)=C/c1cccc(OCc2ccccc2)c1 | -8.24%
CC1(C(=O)NS(=O)(=O)c2ccc(Cl)cc2)CCN1C(=O)CC1CCCC1 (configuration not stated) | 24.4%
CC(=O)c1cc(CN2CCC(C(=O)Nc3cccc(-c4cscn4)c3)CC2)cs1 | inactive
O=C1CC[C@@H](C(=O)N2CSC[C@@H]2C(=O)Nc2ccc(C(F)(F)F)cc2)N1 | -1.13%
CCN1CCCC1CNc1ncnc2c1[nH]c1ccc(F)cc12 (configuration not stated) | -94.3% (active)
CCOc1ccc(N(C(=O)c2snc(C(N)=O)c2N)C(C(=O)NCC2CCCO2)c2c[nH]c3ccccc23)cc1 (configuration not stated) | -52.3% (active)
Cc1ccc(CS(=O)(=O)c2ncc(Cl)c(C(=O)Nc3nnc(C)s3)n2)cc1 | -57.1% (active)
Cc1ccccc1C(=O)NCC(c1ccco1)N1CCc2ccccc21 (configuration not stated) | -20.8%
CCCOC1CCCN(C(=O)c2cc(COc3cncc(Cl)c3)on2)C1 (configuration not stated) | 0%
N#C/C(=C(\O)CCl)c1nnc2n1CCCCC2 | 4.27%
CCn1nc(C)c(CN2CCN(Cc3ccc(OC)c(C)c3C)C(CCO)C2)c1C (configuration not stated) | 9.61%
COc1ccc(NC(=O)CSc2nc(C)cs2)cc1 | 15.6%
CCOC(=O)C1CCCN(C(=O)c2ccc(N(C)C)cc2)CC1 (configuration not stated) | 14.2%
C=CCc1cc(C)ccc1OCCCn1ccnc1 | -24.1%
Cc1ncoc1C(=O)N1CCCC(C(=O)c2ccc3c4c(cccc24)CC3)C1 (configuration not stated) | -21.9%
C[C@@H]1CN([C@H](C)CO)C(=O)c2cc(Br)cnc2O[C@@H]1CN(C)Cc1cncnc1 | -0.234%
CCCC(=O)N1CCC1(C)C(=O)Nc1ccc(-n2cncn2)cc1 (configuration not stated) | 0.196%
O=[N+]([O-])c1ccccc1/C=C/CN1CCCC(CO)C1 (configuration not stated) | -11.3%

SMILES | activity change
COc1cccc(CNC(=O)[C@@H]2CCCN2C(=O)[C@@H]2CCCN2C(=O)c2ccccc2)c1 | 0%
O=C(Nc1ccc(N2C(=O)c3cccc4cccc(c34)C2=O)cc1)c1ccc(N2CCCCC2)c([N+](=O)[O-])c1 | -6.25%
O=C(NNc1cc(Cl)ccc1Cl)c1cccnc1Cl | -6.39%
CSc1ccccc1NC(=O)c1ccc2c(c1)CCN2S(C)(=O)=O | -9.72%
CC1(Oc2ccccc2-c2ccno2)CCN(Cc2ccc(-c3ccccc3)o2)C1 (configuration not stated) | 5.25%
CCC(C)Sc1nc2c(c(=O)[nH]c(=O)n2C)n1CC(O)COc1cccc2ccccc12 (configuration not stated) | 23.6%
Cc1cccc(C(=O)C(O)(c2ccccc2)C2CCCCC2=O)c1 (configuration not stated) | 16.6%
CN(CCCNC(=O)CN1C(=O)CC(C)(C)S(=O)(=O)c2ccccc21)C1CCCCC1 | 0%
CCn1cc(CN2CCC(C(=O)Nc3cccc(-c4cccc(Cl)c4)c3)CC2)cn1 | -79.5% (active)
CSc1cccc(NC(=O)CSc2ccccc2)c1 | -2.08%
Cc1ccccc1CSc1nnc(-c2ccccn2)n1N | -29.8%
CC(=O)NC(Cc1c[nH]c2ccccc12)C(=O)O (configuration not stated) | 35%
COC(=O)c1ccccc1NS(=O)(=O)c1ccc2[nH]c(=O)[nH]c2c1 | -16.3%
NCCCCC(C(=O)O)N(C(=O)OCc1ccccc1)C(=O)OCc1ccccc1 (configuration not stated) | -16.2%
N#Cc1ccc(OCC(=O)Nc2nc(-c3ccccn3)cs2)cc1 | 69.5%
COc1ccc(NC(=O)N2CCC(Cc3ccccc3)CC2)cc1 | -50.3% (active)
Cc1ccnc(NC(=O)c2ccc(Cl)c([N+](=O)[O-])c2)c1 | -78.4% (active)
O=C(OCc1cn([C@H]2C[C@H](c3ccccc3)N(C(=O)c3cccs3)C[C@@H]2O)nn1)c1ccccc1 | 9.57%
CN(C)S(=O)(=O)Oc1ccccc1C(=O)Nc1ccccc1Cl | 3.38%
Cc1ccc(C)c(C(O)c2ncc(-c3cccc4ccccc34)[nH]2)c1 (configuration not stated) | 4.1%
CCOC(=O)Cc1csc(NC(=O)Nc2ccccc2)n1 | -69.2% (active)
O=c1cc(CN2CCCCCCC2)c2c(ccc3ccccc32)o1 | 25.6%
CC(=O)c1nc2ccccc2n1Cc1ccccc1 | 24.8%

SMILES | activity change
COc1cc(C(=S)N2CCOCC2)cc(OC)c1OC(=O)c1ccc([N+](=O)[O-])cc1[N+](=O)[O-] | -15.3%
Cc1ccccc1N/N=C/c1ccc(N2CCOCC2)cc1 | 0.147%
O=C1OC(Oc2ccc(Br)cc2)(c2ccccc2)c2ccccc21 (configuration not stated) | -13.8%
COCCNC(=O)C1(C)CCCN(Cc2cccc(F)c2)C1 (configuration not stated) | -12.6%
COC(=O)c1cc2n(n1)CCCNC2=O | -12.8%
Cc1ccc(S(=O)(=O)CCC(=O)OCC(=O)N(C)Cc2ccccc2)cc1 | 8.91%
CN1CCN(c2ccc([N+](=O)[O-])c(Sc3nc4ccccc4[nH]3)c2)CC1 | -26.9%
FC(F)(F)c1nc(-c2ccccc2)ncc1-c1nnnn1-c1ccccc1 | -66.2% (active)
O=C(c1ccc(Oc2ccc(Cl)cc2)c([N+](=O)[O-])c1)N1CCCC1 | -22.3%
CC(C)C[C@@H]1COc2cc(N3CCC[C@@H]3CO)ccc2S(=O)(=O)N1 | 24.4%
CC(=O)Nc1cccc(-c2csc(Nc3cccc(C)n3)n2)c1 | -56.6% (active)
CCOc1cc2[nH]c(=S)n(Cc3ccc(C(=O)NCCOC)cc3)c(=O)c2cc1OCC | 0%
CCOC(=O)N1CCN(C(c2ccnc3ccccc23)c2nnnn2-c2c(C)cccc2C)CC1 (configuration not stated) | -14.1%
CCN(CCCNC(=O)c1ccc2c(c1)NC(=O)CN2C)c1cccc(C)c1 | -98.2% (active)
CC(C[N+](C)(C)C)OC(N)=O (configuration not stated) | 8.81%
O=P(c1ccc2c(c1)OCCO2)(N1CCOCC1)N1CCOCC1 | 8.69%
Cc1ccc(S(=O)(=O)N[C@H](CO)C(C)C)cc1 | -19.8%
CCCCN(C=O)c1c(CC)nc2c(OCCC3CCCCC3)cccn12 | -56.6% (active)
COC(=O)c1sccc1NC(=O)COc1ccc(Cl)cc1 | -5.02%
CC1Cc2[nH][nH]c(=O)c2C(C2CCCC2)O1 (configuration not stated) | 16.7%
COc1ccccc1-n1c(-c2cc(-c3ccco3)[nH]n2)n[nH]c1=S | 5.01%
Cn1cc(CN2CCC(C(O)CCc3ccccc3)CC2)c(-c2ccccc2F)n1 (configuration not stated) | -20.8%
CCCCCCNS(=O)(=O)c1ccccc1Br | 14%
